The source of these data is article PMC7862700, “An all-to-all approach to the identification of sequence-specific readers for epigenetic DNA modifications on cytosine”.

Holding throughout (assay): DAPPL (digital affinity profiling via proximity ligation, sequencing); 10 mM Tris-HCl pH 7.5, 50 mM NaCl, 1 mM DTT, 4% glycerol, room temperature, 30 min; GST-TFs on glutathione beads, 16-mer random dsDNA library, 0.1% formaldehyde crosslink after washing; high values mean tight binding
The target of one test is T1, FLI1 (Homo sapiens, UniProt Q01543 1-452).
T1 sequence: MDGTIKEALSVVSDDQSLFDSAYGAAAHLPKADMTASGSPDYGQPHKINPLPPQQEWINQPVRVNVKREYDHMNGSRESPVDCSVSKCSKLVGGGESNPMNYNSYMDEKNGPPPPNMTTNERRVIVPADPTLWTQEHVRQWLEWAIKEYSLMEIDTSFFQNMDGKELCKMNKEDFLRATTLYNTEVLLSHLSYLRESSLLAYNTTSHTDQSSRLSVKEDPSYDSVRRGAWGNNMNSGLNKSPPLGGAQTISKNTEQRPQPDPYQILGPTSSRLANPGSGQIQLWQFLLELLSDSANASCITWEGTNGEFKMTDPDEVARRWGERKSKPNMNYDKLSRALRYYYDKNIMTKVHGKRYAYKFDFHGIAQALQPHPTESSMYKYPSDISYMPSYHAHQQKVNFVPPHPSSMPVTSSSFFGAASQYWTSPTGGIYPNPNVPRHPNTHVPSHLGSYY
The conditions noted are these: protein: recombinant; tags: N-terminal GST; dsDNA, one strand shown. The method, boiled down:
(§1)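 Human transcription factors were made in yeast as GST fusions, captured on glutathione beads and barcoded with DNA. With a tag-only sample included, the pool was incubated with 200 nmole of a random double-stranded 16-mer DNA library in Tris/NaCl/DTT/glycerol buffer at room temperature for 30 min, then crosslinked with 0.1% formaldehyde after washing, ligated by proximity, amplified and sequenced. For binding signal, each hexamer's read frequency for a factor is divided by its frequency for the tag-only sample.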

In a further test the target is T2, ELK1 (Homo sapiens, UniProt P19419 1-428).
T2 sequence: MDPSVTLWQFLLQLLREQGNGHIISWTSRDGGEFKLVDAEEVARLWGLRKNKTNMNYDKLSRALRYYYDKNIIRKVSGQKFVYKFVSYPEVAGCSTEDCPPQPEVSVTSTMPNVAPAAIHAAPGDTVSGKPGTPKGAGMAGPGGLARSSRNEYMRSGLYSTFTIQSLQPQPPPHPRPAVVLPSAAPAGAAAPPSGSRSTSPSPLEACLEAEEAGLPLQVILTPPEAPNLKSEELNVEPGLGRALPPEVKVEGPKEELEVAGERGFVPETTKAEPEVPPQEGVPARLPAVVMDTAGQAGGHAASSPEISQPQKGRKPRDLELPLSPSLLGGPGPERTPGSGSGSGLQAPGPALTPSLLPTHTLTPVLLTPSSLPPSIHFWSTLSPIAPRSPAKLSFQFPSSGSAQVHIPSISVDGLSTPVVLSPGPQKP
The conditions noted are these: protein: recombinant; tags: N-terminal GST; dsDNA, one strand shown. In short, it runs like this:
as §1

The target in a further test is T3, GABPA (Homo sapiens, UniProt Q06546 1-454).
T3 sequence: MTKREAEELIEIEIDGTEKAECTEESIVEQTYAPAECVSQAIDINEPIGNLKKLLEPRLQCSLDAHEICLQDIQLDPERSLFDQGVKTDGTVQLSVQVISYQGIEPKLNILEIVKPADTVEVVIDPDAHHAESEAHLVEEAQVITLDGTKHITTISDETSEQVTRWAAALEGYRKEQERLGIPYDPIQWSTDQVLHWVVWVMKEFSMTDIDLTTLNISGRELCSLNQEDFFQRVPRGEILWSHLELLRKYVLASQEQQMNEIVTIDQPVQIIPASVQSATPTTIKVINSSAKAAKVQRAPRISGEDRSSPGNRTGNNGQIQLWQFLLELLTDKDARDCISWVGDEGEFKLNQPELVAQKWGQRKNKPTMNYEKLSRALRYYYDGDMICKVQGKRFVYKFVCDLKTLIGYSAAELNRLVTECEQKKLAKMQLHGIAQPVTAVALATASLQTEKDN
The conditions noted are these: protein: recombinant; tags: N-terminal GST; dsDNA, one strand shown. The method, boiled down:
as §1

Another test has as its target T4, ERG (Homo sapiens, UniProt P11308 1-479).
T4 sequence: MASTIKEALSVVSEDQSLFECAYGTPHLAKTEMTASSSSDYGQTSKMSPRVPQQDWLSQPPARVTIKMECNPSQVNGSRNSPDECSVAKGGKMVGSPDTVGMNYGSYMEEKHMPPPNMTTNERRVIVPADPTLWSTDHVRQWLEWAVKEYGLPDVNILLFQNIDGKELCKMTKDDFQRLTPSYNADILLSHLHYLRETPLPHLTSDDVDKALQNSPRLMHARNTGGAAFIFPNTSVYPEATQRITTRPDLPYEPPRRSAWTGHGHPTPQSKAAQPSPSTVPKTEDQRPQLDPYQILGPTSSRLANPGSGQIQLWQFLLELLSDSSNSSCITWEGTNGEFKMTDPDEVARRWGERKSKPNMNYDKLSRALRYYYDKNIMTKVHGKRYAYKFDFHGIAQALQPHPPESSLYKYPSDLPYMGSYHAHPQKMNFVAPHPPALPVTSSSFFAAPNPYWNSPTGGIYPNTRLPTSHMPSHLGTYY
The conditions noted are these: protein: recombinant; tags: N-terminal GST; dsDNA, one strand shown. In short, it runs like this:
as §1

Another test has as its target ELF1 (Homo sapiens, UniProt P32519 1-619). The following applies: protein: recombinant; tags: N-terminal GST; dsDNA, one strand shown. The method, boiled down: as §1
Another test has as its target T5, EHF (Homo sapiens, UniProt Q9NZC4 1-300).
T5 sequence: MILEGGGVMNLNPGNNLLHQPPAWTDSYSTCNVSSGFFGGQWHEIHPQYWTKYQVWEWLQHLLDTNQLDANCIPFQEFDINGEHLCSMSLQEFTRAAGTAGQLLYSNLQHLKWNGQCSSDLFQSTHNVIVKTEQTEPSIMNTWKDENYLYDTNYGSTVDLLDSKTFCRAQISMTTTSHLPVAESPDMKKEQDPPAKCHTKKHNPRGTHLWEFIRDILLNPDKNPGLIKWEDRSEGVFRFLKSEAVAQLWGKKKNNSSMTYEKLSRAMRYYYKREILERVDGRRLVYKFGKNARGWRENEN
The conditions noted are these: protein: recombinant; tags: N-terminal GST; dsDNA, one strand shown. The method, boiled down:
as §1

A further test has as its target SPI1 (Homo sapiens, UniProt P17947 1-270). The conditions noted are these: protein: recombinant; tags: N-terminal GST; dsDNA, one strand shown. In short, it runs like this: as §1
For a further test, the target named is SPIB (Homo sapiens, UniProt Q01892 1-262). The following applies: protein: recombinant; tags: N-terminal GST; dsDNA, one strand shown. The method, boiled down:
as §1

The next test concerns the target T6, ELK3 (Homo sapiens, UniProt P41970 1-407).
T6 sequence: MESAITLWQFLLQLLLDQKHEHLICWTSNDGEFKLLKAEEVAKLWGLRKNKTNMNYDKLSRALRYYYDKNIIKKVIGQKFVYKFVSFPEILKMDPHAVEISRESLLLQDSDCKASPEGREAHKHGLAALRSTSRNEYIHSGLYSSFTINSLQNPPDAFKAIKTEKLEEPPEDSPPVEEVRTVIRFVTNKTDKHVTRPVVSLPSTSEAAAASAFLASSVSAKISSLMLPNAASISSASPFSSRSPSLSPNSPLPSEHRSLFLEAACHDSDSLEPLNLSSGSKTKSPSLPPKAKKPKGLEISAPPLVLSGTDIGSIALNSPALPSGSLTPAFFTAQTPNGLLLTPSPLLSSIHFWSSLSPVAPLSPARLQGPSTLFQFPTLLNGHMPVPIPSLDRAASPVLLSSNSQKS
The following applies: protein: recombinant; tags: N-terminal GST; dsDNA, one strand shown. The method, boiled down: as §1

The target of the next test is T7, FEV (Homo sapiens, UniProt Q99581 1-238).
T7 sequence: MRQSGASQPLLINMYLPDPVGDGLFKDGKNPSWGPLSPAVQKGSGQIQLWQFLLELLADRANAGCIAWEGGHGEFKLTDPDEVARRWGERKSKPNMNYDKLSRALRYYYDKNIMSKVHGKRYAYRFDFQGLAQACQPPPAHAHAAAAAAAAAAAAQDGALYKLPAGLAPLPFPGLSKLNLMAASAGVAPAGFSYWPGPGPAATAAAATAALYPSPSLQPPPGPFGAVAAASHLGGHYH
The conditions noted are these: protein: recombinant; tags: N-terminal GST; dsDNA, one strand shown. In short, it runs like this: as §1

The target of a further test is ETV5 (Homo sapiens, UniProt P41161 1-510). The following applies: protein: recombinant; tags: N-terminal GST; dsDNA, one strand shown. In short, it runs like this:
as §1

The target in a further test is HSF1 (Homo sapiens, UniProt Q00613 1-529). The following applies: protein: recombinant; tags: N-terminal GST; chain copies: 3; dsDNA, one strand shown. In short, it runs like this: as §1
The target in a further test is T8, SPIC (Homo sapiens, UniProt Q8N5J4 1-248).
T8 sequence: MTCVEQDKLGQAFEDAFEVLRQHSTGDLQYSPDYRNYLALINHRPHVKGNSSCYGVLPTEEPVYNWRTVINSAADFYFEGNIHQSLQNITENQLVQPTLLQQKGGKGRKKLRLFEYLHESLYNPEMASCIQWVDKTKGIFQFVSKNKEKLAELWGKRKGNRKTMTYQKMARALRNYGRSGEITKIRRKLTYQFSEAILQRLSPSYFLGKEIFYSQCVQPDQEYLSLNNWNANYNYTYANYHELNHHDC
The conditions noted are these: protein: recombinant; tags: N-terminal GST; dsDNA, one strand shown. In short, it runs like this: as §1

The next test concerns the target ELF4 (Homo sapiens, UniProt Q99607 1-663). The conditions noted are these: protein: recombinant; tags: N-terminal GST; dsDNA, one strand shown. The method, boiled down: as §1
The next test concerns the target T9, ELK4 (Homo sapiens, UniProt P28324-2 1-405).
T9 sequence: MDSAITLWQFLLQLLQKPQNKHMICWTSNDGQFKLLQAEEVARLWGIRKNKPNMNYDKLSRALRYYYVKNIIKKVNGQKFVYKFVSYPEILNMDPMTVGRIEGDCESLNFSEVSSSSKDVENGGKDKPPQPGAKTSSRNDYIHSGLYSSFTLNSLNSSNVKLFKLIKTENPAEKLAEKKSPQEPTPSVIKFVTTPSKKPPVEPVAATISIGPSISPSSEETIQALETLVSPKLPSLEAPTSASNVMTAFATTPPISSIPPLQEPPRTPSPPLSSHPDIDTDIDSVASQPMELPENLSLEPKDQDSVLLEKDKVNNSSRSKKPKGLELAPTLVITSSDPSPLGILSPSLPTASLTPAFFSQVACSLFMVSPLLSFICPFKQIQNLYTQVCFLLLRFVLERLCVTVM
The following applies: protein: recombinant; tags: N-terminal GST; dsDNA, one strand shown. In short, it runs like this: as §1

The next test addresses T10, ETV2 (Homo sapiens, UniProt O00321 1-342).
T10 sequence: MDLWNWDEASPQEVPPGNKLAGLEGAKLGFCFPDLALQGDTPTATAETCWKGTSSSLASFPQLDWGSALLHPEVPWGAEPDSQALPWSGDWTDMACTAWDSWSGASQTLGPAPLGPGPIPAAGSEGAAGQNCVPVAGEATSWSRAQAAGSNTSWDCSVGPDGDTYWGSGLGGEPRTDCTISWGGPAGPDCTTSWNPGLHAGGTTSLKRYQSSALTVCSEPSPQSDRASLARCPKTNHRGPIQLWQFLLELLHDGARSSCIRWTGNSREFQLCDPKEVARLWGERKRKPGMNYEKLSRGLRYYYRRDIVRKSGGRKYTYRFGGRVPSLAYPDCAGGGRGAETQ
The following applies: protein: recombinant; tags: N-terminal GST; dsDNA, one strand shown. In short, it runs like this: as §1

In another test the target is T11, ELF3 (Homo sapiens, UniProt P78545 1-371).
T11 sequence: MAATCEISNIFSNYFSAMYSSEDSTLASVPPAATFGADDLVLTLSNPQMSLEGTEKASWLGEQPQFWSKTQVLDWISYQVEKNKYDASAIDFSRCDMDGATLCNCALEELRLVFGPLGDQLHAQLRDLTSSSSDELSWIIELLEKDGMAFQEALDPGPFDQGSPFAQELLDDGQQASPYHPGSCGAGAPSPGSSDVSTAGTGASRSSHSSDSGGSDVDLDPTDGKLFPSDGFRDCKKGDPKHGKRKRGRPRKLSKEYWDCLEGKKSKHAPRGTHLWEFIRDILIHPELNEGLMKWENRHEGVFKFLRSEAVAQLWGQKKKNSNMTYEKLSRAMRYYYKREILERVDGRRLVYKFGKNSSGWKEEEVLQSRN
The conditions noted are these: protein: recombinant; tags: N-terminal GST; dsDNA, one strand shown. In short, it runs like this:
as §1

Another test deals with CRX (Homo sapiens, UniProt O43186 1-299). The following applies: protein: recombinant; tags: N-terminal GST; dsDNA, one strand shown. The method, boiled down: as §1
Another test deals with ETV1 (Homo sapiens, UniProt P50549 1-477). The conditions noted are these: protein: recombinant; tags: N-terminal GST; dsDNA, one strand shown. The method, boiled down:
as §1

ELF1, sequence (P32519 whole entry): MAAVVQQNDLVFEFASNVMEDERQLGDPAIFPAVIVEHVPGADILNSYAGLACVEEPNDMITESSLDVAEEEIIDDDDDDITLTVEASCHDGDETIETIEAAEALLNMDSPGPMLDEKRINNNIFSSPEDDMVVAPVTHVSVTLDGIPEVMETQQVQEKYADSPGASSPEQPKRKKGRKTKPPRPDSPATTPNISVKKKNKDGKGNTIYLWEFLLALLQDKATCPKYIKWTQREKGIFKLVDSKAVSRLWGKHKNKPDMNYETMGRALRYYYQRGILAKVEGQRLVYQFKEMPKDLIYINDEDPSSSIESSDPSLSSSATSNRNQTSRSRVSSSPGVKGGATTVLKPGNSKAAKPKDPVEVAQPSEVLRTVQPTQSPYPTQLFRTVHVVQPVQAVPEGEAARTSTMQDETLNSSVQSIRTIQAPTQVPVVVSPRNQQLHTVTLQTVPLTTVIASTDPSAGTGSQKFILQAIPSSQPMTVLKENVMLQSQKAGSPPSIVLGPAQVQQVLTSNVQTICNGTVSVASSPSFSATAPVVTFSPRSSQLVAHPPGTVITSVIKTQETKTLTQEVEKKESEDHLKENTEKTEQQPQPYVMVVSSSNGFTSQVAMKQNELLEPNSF
ETV5, sequence (P41161 whole entry): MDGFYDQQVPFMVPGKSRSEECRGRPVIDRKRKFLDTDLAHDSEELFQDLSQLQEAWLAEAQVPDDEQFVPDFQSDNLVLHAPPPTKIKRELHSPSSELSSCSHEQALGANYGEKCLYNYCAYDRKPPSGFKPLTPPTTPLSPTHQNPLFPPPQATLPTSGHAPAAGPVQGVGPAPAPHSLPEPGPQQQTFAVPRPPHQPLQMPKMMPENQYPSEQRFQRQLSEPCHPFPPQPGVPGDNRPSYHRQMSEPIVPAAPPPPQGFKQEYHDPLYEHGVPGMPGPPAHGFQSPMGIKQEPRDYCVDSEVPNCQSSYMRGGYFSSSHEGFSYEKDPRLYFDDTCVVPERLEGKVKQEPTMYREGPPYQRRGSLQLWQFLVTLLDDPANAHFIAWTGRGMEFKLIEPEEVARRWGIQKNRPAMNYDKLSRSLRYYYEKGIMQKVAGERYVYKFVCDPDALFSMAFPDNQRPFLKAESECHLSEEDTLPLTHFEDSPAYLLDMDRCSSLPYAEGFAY
ETV1, sequence (P50549 whole entry): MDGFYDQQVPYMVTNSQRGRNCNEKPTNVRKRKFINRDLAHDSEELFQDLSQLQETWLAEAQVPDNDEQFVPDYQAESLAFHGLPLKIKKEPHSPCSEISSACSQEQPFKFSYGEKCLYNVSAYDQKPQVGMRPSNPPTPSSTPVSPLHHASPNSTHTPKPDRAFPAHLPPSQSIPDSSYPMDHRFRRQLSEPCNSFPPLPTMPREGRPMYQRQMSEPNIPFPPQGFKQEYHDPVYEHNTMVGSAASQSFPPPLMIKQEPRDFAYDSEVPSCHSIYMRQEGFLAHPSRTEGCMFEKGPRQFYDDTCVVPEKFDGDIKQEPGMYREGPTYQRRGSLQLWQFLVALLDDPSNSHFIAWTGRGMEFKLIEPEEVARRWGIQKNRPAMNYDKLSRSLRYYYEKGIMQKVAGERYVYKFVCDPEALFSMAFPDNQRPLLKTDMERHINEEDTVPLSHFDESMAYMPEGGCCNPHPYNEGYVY
SPIB, sequence (Q01892 whole entry): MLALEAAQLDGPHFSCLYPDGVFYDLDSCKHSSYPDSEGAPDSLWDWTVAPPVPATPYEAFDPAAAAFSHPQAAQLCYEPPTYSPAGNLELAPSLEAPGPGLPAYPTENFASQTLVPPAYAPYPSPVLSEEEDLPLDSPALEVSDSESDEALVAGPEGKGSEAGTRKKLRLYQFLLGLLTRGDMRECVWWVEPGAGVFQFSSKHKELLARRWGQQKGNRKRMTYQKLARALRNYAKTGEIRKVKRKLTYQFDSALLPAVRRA
ELF4, sequence (Q99607 whole entry): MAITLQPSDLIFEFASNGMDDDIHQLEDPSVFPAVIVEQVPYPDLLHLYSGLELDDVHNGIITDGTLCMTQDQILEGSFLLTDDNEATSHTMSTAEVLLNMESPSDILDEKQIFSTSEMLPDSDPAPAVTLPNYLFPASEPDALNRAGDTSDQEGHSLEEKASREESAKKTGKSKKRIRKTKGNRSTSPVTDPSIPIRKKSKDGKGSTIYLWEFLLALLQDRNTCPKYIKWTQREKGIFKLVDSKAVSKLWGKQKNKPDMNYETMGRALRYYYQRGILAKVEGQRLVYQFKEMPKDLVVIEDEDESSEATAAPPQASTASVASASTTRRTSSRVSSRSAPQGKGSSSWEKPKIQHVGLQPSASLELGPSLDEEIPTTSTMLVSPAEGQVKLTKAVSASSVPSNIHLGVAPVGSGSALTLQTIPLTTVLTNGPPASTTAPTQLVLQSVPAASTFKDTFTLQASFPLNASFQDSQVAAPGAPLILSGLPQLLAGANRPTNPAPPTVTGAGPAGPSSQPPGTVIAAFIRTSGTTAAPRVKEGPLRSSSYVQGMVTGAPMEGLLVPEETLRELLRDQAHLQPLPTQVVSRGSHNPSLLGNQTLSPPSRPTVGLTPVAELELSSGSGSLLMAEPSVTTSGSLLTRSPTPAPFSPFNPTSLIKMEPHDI
HSF1, sequence (Q00613 whole entry): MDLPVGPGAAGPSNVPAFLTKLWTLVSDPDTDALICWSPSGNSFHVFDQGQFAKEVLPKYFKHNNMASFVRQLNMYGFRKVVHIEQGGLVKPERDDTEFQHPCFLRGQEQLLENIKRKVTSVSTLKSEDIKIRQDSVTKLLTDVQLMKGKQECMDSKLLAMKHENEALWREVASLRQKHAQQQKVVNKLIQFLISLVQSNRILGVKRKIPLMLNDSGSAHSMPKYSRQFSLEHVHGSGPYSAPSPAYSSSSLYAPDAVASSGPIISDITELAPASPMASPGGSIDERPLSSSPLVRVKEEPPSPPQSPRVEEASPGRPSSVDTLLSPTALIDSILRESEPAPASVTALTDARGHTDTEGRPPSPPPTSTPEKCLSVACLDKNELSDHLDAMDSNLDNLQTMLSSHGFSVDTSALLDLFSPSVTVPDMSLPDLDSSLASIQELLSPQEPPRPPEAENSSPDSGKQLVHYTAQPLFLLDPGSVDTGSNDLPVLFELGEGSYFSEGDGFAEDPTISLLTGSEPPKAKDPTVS
CRX, sequence (O43186 whole entry): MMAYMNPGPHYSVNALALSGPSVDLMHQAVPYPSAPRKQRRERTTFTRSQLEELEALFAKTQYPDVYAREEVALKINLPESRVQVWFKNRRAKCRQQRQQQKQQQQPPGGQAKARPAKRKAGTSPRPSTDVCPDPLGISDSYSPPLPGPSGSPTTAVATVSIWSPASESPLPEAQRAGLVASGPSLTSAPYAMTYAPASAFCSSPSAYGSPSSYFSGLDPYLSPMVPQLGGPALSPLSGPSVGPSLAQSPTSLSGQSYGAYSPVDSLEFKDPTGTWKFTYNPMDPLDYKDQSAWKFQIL

For the sequence TATAAG, the binding signal was 1.15 fold enrichment (6-mer frequency, TF over GST control) in the test with FLI1; 1.23 fold enrichment (6-mer frequency, TF over GST control) with ELK1; 1.16 fold enrichment (6-mer frequency, TF over GST control) with GABPA; 1.12 fold enrichment (6-mer frequency, TF over GST control) with ERG; 1.17 fold enrichment (6-mer frequency, TF over GST control) with ELF1; 1.1 fold enrichment (6-mer frequency, TF over GST control) with EHF. The binding signal with SPI1 was 1.13 fold enrichment (6-mer frequency, TF over GST control); in the test with SPIB, 1.12 fold enrichment (6-mer frequency, TF over GST control); with ELK3, 1.24 fold enrichment (6-mer frequency, TF over GST control); in the test with FEV, 1.05 fold enrichment (6-mer frequency, TF over GST control); with ETV5, 1.12 fold enrichment (6-mer frequency, TF over GST control); with HSF1, 1.51 fold enrichment (6-mer frequency, TF over GST control). The binding signal was 1.1 fold enrichment (6-mer frequency, TF over GST control) with SPIC; 1.15 fold enrichment (6-mer frequency, TF over GST control) with ELF4; 1.08 fold enrichment (6-mer frequency, TF over GST control) with ELK4; 1.22 fold enrichment (6-mer frequency, TF over GST control) with ETV2; 1.23 fold enrichment (6-mer frequency, TF over GST control) with ELF3; 2.08 fold enrichment (6-mer frequency, TF over GST control) in the test with CRX. Further, the binding signal with ETV1 is 1.15 fold enrichment (6-mer frequency, TF over GST control).
